Laboratory results: PubChem BioAssay (Tox21)
Several values for one entry are separate records, joined by “and”; a condition that tells them apart may be missing. Equal entries are not always repeated. Records with an inconclusive call do not appear. Entries that show only a call come without a potency. Some compounds were tested as several samples or in several runs, with calls that do not always agree. Activity calls are given as the source filed them. Unless noted, the call rests on the fitted dose curve; in most records, active means well fitted curve in the direction sought with a large enough effect in the repeat runs; inconclusive means weak or mixed curves; inactive means no such curve, though single readings can be large; an effect the other way counts as inactive or inconclusive.

Legend:
[1] = molecular target: Retinoic acid receptor RXR-alpha (Homo sapiens) (UniProt P19793); test: qHTS assay to identify small molecule agonists of the RXR signaling pathway (AID 1159527; calls by dose curve; further: nearly all actives have a fitted effect of over 35% in size)
Retinoic acid receptor RXR-alpha (Homo sapiens), sequence (P19793 whole entry, looked up): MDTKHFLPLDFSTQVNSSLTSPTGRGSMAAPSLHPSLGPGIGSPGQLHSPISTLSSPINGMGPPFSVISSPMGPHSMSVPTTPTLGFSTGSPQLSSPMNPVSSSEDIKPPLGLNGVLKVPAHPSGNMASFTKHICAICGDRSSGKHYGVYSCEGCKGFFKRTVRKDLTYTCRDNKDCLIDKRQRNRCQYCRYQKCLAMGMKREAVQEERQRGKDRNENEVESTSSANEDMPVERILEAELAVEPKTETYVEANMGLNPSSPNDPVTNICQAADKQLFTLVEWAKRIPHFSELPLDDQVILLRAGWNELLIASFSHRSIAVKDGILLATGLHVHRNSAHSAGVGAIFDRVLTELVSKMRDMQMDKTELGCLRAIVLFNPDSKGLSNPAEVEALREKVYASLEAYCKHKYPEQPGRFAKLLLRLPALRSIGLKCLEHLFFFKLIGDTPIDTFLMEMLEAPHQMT
Outline: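 Beta-lactamase reporter assay, agonist format. Engineered HEK 293T line, charcoal-stripped FBS at 2%, overnight (16 hr) exposure, fluorescence at 460 and 530 nm after 405 nm excitation.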

[2] = qHTS assay to identify small molecule agonists of the RXR signaling pathway - cell viability counter screen (AID 1159529);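 further: HEK 293T cells carrying an RXR-alpha UAS beta-lactamase reporter; series mostly up to about 77 µM; nearly all actives have a fitted effect of over 50% in size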
Outline: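 Same-well viability check after the LiveBLAzer FRET read: CellTiter-Glo added, luminescence measured after 30 min at room temperature. Reporter HEK 293T cells had been treated with compounds for 16 hr following a 5 hr preincubation.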

[3] = qHTS assay to identify small molecule antagonists of the retinoid acid receptor (RAR) signaling pathway - cell viability counter screen (AID 1159551); further: nearly all actives have a fitted effect of over 35% in size
Outline: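 C3RL4 RARE-luciferase line; cpds + retinol 1 uM final, 6 h, 37 C/5% CO2; CellTiter-Glo ATP luminescence, 30 min RT.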

[4] = qHTS assay to identify small molecule antagonists of the retinoic acid receptor (RAR) signaling pathway (AID 1159552; further: nearly all actives have a fitted effect of over 50% in size)
Outline: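 Readout: luciferase luminescence, 30 min post-reagent at RT. Setup: C3RL4 RARE reporter cells, compounds plus retinol 1 uM final, 6 hr incubation at 37 C and 5% CO2.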

[5] = qHTS assay to identify small molecule agonists of the retinoic acid receptor (RAR) signaling pathway (AID 1159553)
Outline: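 RARE-luc C3RL4 cells; overnight attachment 37 C/5% CO2; compound (DMSO) 6 hr; luciferase reagent, 30 min RT; luminescence read-out.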

[6] = qHTS assay to identify small molecule antagonists of the estrogen related receptor (ERR) signaling pathway from Tox21 library - cell viability counter screen (AID 1224834); further: nearly all actives have a fitted effect of over 30% in size
Outline: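 Multiplexed viability counter screen in ERR cells: 17.5 h compound exposure at 37 C, CellTiter-Fluor added, 30 min at 37 C/5% CO2, fluorescence read.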

[7] = molecular target: Luciferin 4-monooxygenase (Photinus pyralis) (UniProt P08659); test: qHTS assay to identify small molecule inhibitors of firefly luciferase (AID 1224835); further: series mostly up to about 120 µM; nearly all actives have a fitted effect of over 25% in size
Luciferin 4-monooxygenase (Photinus pyralis), sequence (P08659 whole entry, looked up): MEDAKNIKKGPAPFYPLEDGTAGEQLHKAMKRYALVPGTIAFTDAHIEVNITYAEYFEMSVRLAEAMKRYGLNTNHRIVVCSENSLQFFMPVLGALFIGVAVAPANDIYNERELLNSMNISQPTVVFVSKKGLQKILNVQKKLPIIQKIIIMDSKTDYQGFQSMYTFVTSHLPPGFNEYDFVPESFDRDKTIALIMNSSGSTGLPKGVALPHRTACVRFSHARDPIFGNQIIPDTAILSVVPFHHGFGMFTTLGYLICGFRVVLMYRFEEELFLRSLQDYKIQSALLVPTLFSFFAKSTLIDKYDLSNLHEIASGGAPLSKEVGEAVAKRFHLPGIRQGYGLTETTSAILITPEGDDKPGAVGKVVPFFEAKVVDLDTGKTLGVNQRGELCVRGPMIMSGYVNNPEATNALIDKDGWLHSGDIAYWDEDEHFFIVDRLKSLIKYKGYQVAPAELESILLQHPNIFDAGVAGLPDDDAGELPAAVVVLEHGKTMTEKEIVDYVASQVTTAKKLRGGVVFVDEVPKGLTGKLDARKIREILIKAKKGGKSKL
Outline: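 Inhibition of purified Photinus luciferase is measured by luminescence. Substrate levels (D-luciferin, ATP) sit at their KM values. Each compound is tested in a concentration series.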

[8] = qHTS assay to identify small molecule agonists of the constitutive androstane receptor (CAR) signaling pathway - cell viability counter screen (AID 1224836); further: series mostly up to about 92 µM; nearly all actives have a fitted effect of over 45% in size
Outline: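 Compound titrations (15 concentrations) went onto HepG2-CYP2B6-hCAR cells 4 h after seeding, alongside PK11195 at a final 0.75 uM; a 23 h, 37 C/5% CO2 incubation preceded CellTiter-Fluor viability measurement.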

[9] = qHTS assay to identify small molecule antagonists of the constitutive androstane receptor (CAR) signaling pathway - cell viability counter screen (AID 1224837); further: series mostly up to about 92 µM; nearly all actives have a fitted effect of over 45% in size
Outline: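 Read-out: CellTiter-Fluor fluorescence after 23 hr at 37 C/5% CO2. Cells: HepG2 double-stable for hCAR and CYP2B6-2.2kb. Compounds tested at 15 concentrations in the presence of CITCO, final concentration 50 nM.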

[10] = qHTS assay to identify small molecule antagonists of the estrogen related receptor signaling pathway with the pleiotropic PPARgamma coactivator (PGC) from Tox21 10K library - cell viability counter screen (AID 1224840; active means well fitted cell-killing curve with a large enough effect in the repeat runs, not every such curve was filed as active; further: nearly all actives have a fitted effect of over 40% in size)
Outline: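 Fluorescence read-out of CellTiter-Fluor viability reagent, added after cells had been exposed to compound in DMSO for 17.5 h at 37 C; 30 min development at 37 C/5% CO2. Cells: PGC/ERR line, 2,000/well.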

[11] = molecular target: Nuclear receptor subfamily 1 group I member 3 (Homo sapiens) (UniProt Q14994); test: qHTS assay to identify small molecule antagonists of the constitutive androstane receptor (CAR) signaling pathway (AID 1224838);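 further: HepG2 cells stably expressing hCAR with CYP2B6 luciferase reporter stimulated by CITCO; nearly all actives have a fitted effect of over 40% in size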
Nuclear receptor subfamily 1 group I member 3 (Homo sapiens), sequence (Q14994 whole entry, looked up): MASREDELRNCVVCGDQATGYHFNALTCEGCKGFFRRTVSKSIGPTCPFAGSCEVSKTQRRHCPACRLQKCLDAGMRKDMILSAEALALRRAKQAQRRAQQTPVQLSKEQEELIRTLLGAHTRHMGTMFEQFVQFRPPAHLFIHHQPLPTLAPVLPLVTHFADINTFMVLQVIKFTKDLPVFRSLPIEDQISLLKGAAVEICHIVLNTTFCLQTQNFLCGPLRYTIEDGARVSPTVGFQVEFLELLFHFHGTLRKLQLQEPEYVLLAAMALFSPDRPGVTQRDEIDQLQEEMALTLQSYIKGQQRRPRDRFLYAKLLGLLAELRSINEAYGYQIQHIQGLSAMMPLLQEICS
Outline: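 Read-out: ONE-Glo luciferase luminescence after 30 min at room temperature. HepG2-CYP2B6-hCAR double-stable cells, compounds in 15-point titration plus 50 nM CITCO final, 24 h at 37 C/5% CO2.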

[12] = molecular target: Nuclear receptor subfamily 1 group I member 3 (Homo sapiens) (UniProt Q14994); test: qHTS assay to identify small molecule agonists of the constitutive androstane receptor (CAR) signaling pathway (AID 1224839); further: nearly all actives have a fitted effect of over 15% in size; further: potency means the concentration at half of the fitted maximal effect
Outline: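 In this screen, CAR-driven CYP2B6 promoter activity is measured by luminescence in HepG2-CYP2B6-hCAR cells after 24 h with test compounds and 0.75 uM PK11195 (final concentration).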

[13] = qHTS assay to identify small molecule antagonists of the estrogen related receptor (ERR) signaling pathway - cell viability counter screen (AID 1224818); further: series mostly up to about 46 µM
Outline: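 Fluorescence from CellTiter-Fluor, read 30 min after reagent addition at 37 C, measured viability of ERR cells exposed to compounds for 17.5 h. Cells had settled 6 h before dosing.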

[14] = qHTS assay to identify small molecule antagonists of the estrogen related receptor signaling pathway with the pleiotropic PPARgamma coactivator (PGC) cell viability counter screen (AID 1224822; further: series mostly up to about 46 µM)
Outline: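 Fluorescence read-out of CellTiter-Fluor after 30 min at 37 C; PGC/ERR cells, 2,000 per well, had been exposed to DMSO-dissolved compounds for 17.5 h following a 6 h pre-incubation.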

[15] = qHTS assay to identify small molecule antagonists of the estrogen related receptor signaling pathway with the pleiotropic PPARgamma coactivator (PGC) from Tox21 10K library (AID 1224841; call rule not given here; further: actives are mostly falling curves and most rising ones were filed inactive; nearly all actives have a fitted effect of over 50% in size; further: potency means the concentration at half of the fitted maximal effect)
Outline: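 Luminescence read-out (One-Glo luciferase reagent, 30 min at room temperature) from PGC/ERR cells exposed to DMSO-dissolved test compounds for 18 h at 37 C; cells, 2,000 per well, had been preincubated 6 h before compound transfer.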

[16] = qHTS assay to identify small molecule agonists of the estrogen related receptor signaling pathway with the pleiotropic PPARgamma coactivator (PGC) from Tox21 10K library (AID 1224842); further: nearly all actives have a fitted effect of over 15% in size
Outline: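 Luminescence from One-Glo (30 min, room temperature) measured after PGC/ERR cells had 18 h at 37 C with pinned compound (23 nL in DMSO). Cells had been seeded at 2,000 per well and pre-incubated 6 h.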

Compound | Potency [1] | outcome [2] | outcome [3] | outcome [4] | Potency [5] | Potency [6] | Potency [7] | Potency [8] | Potency [9] | Potency [10] | outcome [11] | Potency [12] | outcome [13] | outcome [14] | Potency [15] | outcome [16]
c1ccc2c(c1)Cc1ccccc1-2 | inactive | inactive | inactive | inactive | inactive | inactive | inactive | inactive | inactive | inactive | – | – | – | – | – | –
OCc1cccc(Oc2ccccc2)c1 | inactive | inactive | inactive | inactive | inactive | inactive | – | inactive | inactive | inactive | inactive | inactive | – | – | – | –
O=c1[nH]cnc2[nH]ncc12 | inactive | inactive | inactive | inactive | inactive | inactive | inactive | inactive | inactive | inactive | inactive | inactive | inactive | inactive | – | –
C=C(C)C(=O)OCC(C)C | inactive | inactive | inactive | inactive | inactive | inactive | inactive | inactive | inactive | inactive | – | – | – | – | – | –
CCCCCCCCCCCCCCCC(=O)OC(C)C | inactive | inactive | inactive | inactive | inactive | inactive | inactive | inactive | inactive | inactive | inactive | inactive | – | – | – | –
CCCCCCCCCCCCCCCCO | inactive | inactive | inactive | inactive | inactive | inactive | inactive | inactive | inactive | inactive | inactive | inactive | – | – | – | –
CC(C)CCCCCCCOC(=O)CCCCC(=O)OCCCCCCCC(C)C | inactive | inactive | inactive | inactive | inactive | inactive | inactive | inactive | inactive | inactive | inactive | inactive | – | – | – | –
CC(=O)OCCOC(C)=O | inactive | inactive | inactive | – | – | inactive | inactive | inactive | inactive | inactive | inactive | inactive | – | – | – | –
C=CC[N+](C)(C)CC=C | inactive | inactive | inactive | inactive | inactive | inactive | inactive | inactive | inactive | inactive | – | – | – | – | – | –
C=Cc1ccc(C)cc1 | inactive | inactive | inactive | inactive | inactive | inactive | inactive | inactive | inactive | inactive | inactive | inactive | – | – | – | –
CC(C)CC(=O)CC(C)CC(C)C (stereo unspecified) | inactive | inactive | inactive | inactive | inactive | inactive | inactive | inactive | inactive | inactive | inactive | inactive | – | – | inactive | inactive
O=C1c2ccccc2CCc2ccccc21 | inactive | inactive | inactive | inactive | – | inactive | inactive | inactive | inactive | inactive | inactive | 31.3 µM (active) and 26.6 µM (active) | – | – | inactive | inactive
C[Si]1(C)O[Si](C)(C)O[Si](C)(C)O[Si](C)(C)O1 | inactive | inactive | inactive | – | – | inactive | inactive | inactive | inactive | inactive | inactive | inactive | – | – | – | –
NCCN1CCNCC1 | inactive | inactive | inactive | inactive | inactive | inactive | inactive | inactive | inactive | inactive | inactive | inactive | – | – | – | –
C=C(C)CNCC | inactive | inactive | inactive | inactive | inactive | inactive | inactive | inactive | inactive | inactive | inactive | – | – | – | inactive | inactive
NC(=S)NNC(N)=S | inactive | inactive | inactive | inactive | inactive | inactive | inactive | inactive | inactive | inactive | – | – | – | – | – | –
CCCCCC(=O)O | inactive | inactive | inactive | inactive | inactive | inactive | inactive | inactive | inactive | inactive | – | – | – | – | 54.5 µM (active) and inactive | inactive
CC1(C)CC(N)CC(C)(CN)C1 (stereo unspecified) | inactive | – | inactive | inactive | inactive | inactive | inactive | inactive | inactive | inactive | – | – | – | – | – | –
CCOCC(=O)O | inactive | – | inactive | inactive | inactive | inactive | inactive | inactive | inactive | inactive | inactive | inactive | – | – | inactive | inactive
CC(C)CC(C)O (stereo unspecified) | inactive | – | inactive | inactive | inactive | inactive | inactive | inactive | inactive | inactive | inactive | inactive | – | – | – | –
CCCCCCCC=O | inactive | inactive | inactive | – | – | inactive | inactive | inactive | inactive | inactive | – | – | – | – | – | –
C=C(C)[C@H]1CC=C(C)C(=O)C1 | inactive | inactive | inactive | – | – | inactive | inactive | inactive | inactive | inactive | – | – | – | – | – | –
